Experimental findings from PubChem BioAssay are described below.

Active and inactive are the calls of the source.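 Rule for the calls, unless noted: active = inhibition above 20% together with a positive visual image hit; inconclusive = visual image hit but inhibition not above 20%; inactive = no visual image hit.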

The nature of experiment [1]: inhibitors of TNFa-induced NFkB p65 translocation, primary screen, imaging, HUVEC, MLSMR starter and 10KST1 sets (AID 438).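 For inhibition: signal is the nuclear over cytoplasmic p65 intensity ratio per well.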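 Note: compound added about 3h40 before a 20 min TNFalpha stimulation.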 Particulars: HUVEC TNFa-induced p65 nuclear translocation; cell count: measured here: nuclei count (cytotoxicity indicator), at 2.08 µM; inhibition: at 2 µM, stronger effect = higher value, 0% TNFa-plus-vehicle, 100% no-TNFa wells.
A short description of experiment [2]: inhibitors of mutant huntingtin aggregation, primary screen, imaging, exon1htt(103Q)mCFP cells, high-content imaging (AID 483;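 active = visual image review flags a hit and inhibition of aggregation exceeds 20%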;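 note: compound exposure lasted 3 days before fixation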;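 for nuclei count: percent of the per-plate median nuclei count of sample wells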). The following applies: exon1htt(103Q)mCFP cell line, aggregate imaging, at 2 µM; inhibition of aggregation: stronger effect = higher value; nuclei count: measured here: cell count, toxicity.
Experiment [3] can be described thus: inhibitors of E-selectin induction by TNFa, primary screen, imaging, HUVEC, immunofluorescence, MLSMR starter and 10KST1 sets (AID 487;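 active = visually confirmed hit in the image check and inhibition above 20%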;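 for inhibition: signal is fraction of cell area covered by stained E-selectin grains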;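 for nuclei count: 100% = median nuclei count of all wells on the same plate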). The following applies: HUVEC TNFalpha-induced E-selectin immunofluorescence imaging, at 2 µM; inhibition: stronger effect = higher value; nuclei count: measured here: cell number, toxicity.
For experiment [4], the target named is Voltage-gated potassium channel subunit beta-2 (Rattus norvegicus) (UniProt P62483). The experiment is described as follows: KvBeta enzyme negative modulators, primary screen, biochemical, NADPH fluorescence (AID 622;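 active = fluorescence slope higher than the sample average by over 3 SD, cut at about -0.22 in these data, passing the limit was not always enough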;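 note: slope of raw intensity against log time taken from 70 to 1610 s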). The following applies: recombinant KvBeta, 4-cyanobenzaldehyde reduction, at 10 µM, stronger effect = higher value.
For experiment [5] the target is unchanged. As to the kind of experiment: KvBeta positive modulators, primary screen, biochemical, NADPH fluorescence (AID 623;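 active = NADPH fluorescence slope more negative than the mean of all samples by about 3 SD, 99.7% confidence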;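 note: fluorescence intensity change per second fitted from 20 to 320 s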). Particulars: Recombinant KvBeta, NADPH fluorescence decrease slope, 10 min; at 10 µM; stronger effect = lower value.
The target of experiment [6] is Alpha-2C adrenergic receptor (Homo sapiens) (UniProt P18825). The experiment is described as follows: modulators of alpha2C/GIRK thallium flux, primary screen, cell-based, HEK293 alpha2C/GIRK1/2 (AID 624;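 active = fluorescence slope after compound addition differing from the mean of all screened samples at 99.7% confidence, in either direction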;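 note: slope of fluorescence ratio to pre-addition baseline per second over 15 to 24 s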). The following applies: thallium flux BTC fluorescence, at 10 µM, actives lie on both sides.
A short description of experiment [7]: inhibitors of Sendai virus-induced IRF3 signaling, primary screen, TLR/RLR signaling modifier project, cell-based, Sendai virus stimulus, luciferase, 10K MLSCN set (AID 602276;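 active = inhibition at or above 50% at 10 µM; inactive = inhibition below 50%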;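 note: firefly luciferase from ISG56 promoter only with Renilla not read in this screen; 0% = Sendai virus plus DMSO and 100% = medium plus DMSO without virus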). The following applies: HEK293 RL24 IRF3 luciferase reporter, at 10 µM, stronger effect = higher value. In general terms: In a reporter assay the amount or activity of a reporter protein is the signal.

Experiment [8] can be described thus: inhibitors of poly I:C-induced TLR3 signaling, primary screen, cell-based, poly I:C stimulus, luciferase, 10K MLSCN set (AID 602277;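 active = inhibition of the reporter signal at or above 50%; inactive = inhibition below 50%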). Particulars: HEK293-TLR3 RL24 IRF3 luciferase reporter, at 10 µM, stronger effect = higher value.

Sequence of Alpha-2C adrenergic receptor (Homo sapiens) (P18825 whole entry, looked up): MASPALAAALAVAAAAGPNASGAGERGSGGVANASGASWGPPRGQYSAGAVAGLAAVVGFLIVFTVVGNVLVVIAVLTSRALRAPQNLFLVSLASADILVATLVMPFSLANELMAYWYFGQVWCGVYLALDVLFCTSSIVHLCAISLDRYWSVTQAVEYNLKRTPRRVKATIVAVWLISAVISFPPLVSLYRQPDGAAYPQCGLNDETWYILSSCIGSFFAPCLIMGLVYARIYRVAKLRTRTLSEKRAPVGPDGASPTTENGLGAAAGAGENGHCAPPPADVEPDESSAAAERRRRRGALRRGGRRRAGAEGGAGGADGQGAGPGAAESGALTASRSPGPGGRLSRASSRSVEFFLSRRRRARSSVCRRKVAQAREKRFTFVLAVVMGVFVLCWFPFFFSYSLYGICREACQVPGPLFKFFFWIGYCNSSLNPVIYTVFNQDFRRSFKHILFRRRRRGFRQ
Sequence of Voltage-gated potassium channel subunit beta-2 (Rattus norvegicus) (P62483 whole entry, looked up): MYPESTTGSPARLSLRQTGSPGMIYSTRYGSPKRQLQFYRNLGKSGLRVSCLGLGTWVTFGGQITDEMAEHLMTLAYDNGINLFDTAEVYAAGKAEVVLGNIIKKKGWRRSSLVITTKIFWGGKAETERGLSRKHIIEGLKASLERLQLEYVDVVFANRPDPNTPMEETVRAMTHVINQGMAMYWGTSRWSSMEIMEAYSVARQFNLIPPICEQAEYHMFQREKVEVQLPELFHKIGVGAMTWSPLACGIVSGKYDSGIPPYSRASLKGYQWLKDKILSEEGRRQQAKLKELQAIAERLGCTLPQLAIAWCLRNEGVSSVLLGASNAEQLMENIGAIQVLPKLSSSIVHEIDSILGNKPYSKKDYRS

One may read the inhibition as the change of the read-out against control, counted positive when it falls. Turning to `Cc1c(C(=O)Nc2cnccn2)oc2ccccc12`, in experiment [1], the cell count came out at 370. Also, the inhibition in experiment [1] was 7.3% (inactive); in experiment [3], -97.6% (inactive); in experiment [7] it was 0.764% (inactive); in experiment [8], -4.49% (inactive). Moreover, in experiment [2], the inhibition of aggregation is 7.5% (inactive). Moreover, the nuclei count in experiment [2] was determined as 95.3%; in experiment [3], 108%. The fluorescence slope in experiment [4] is -0.371 (inactive). For the same compound, the NADPH fluorescence slope in experiment [5] was 4.4e-05 (inactive). Further, the slope in experiment [6] was 0.00977 (inactive).

Consider `Cc1ccc(SC(C)c2nc(-c3ccccc3)no2)cc1` (centres undefined), for which the cell count in experiment [1] worked out at 283. For the same compound, the inhibition in experiment [1] is -7.5% (inactive); in experiment [3], 51.9% (active); in experiment [7], -11.7% (inactive); in experiment [8], -42.5% (inactive). Also, the inhibition of aggregation in experiment [2] was 8.1% (inactive). For the same compound, the nuclei count in experiment [2] is 105%; in experiment [3], 42.1%. In addition, in experiment [4], the fluorescence slope was -0.416 (inactive). Besides, the NADPH fluorescence slope in experiment [5] is -4.5e-05 (inactive). In experiment [6], the slope is 0.00449 (inactive).

Regarding `O=C(Nc1ccc(Br)c2cccnc12)c1ccc(Cn2cc(Cl)cn2)o1`, in experiment [1], the cell count is 357. Further, the inhibition in experiment [1] was 9.8% (inactive); in experiment [3], -76.7% (inactive); in experiment [7], -9.8% (inactive); in experiment [8], -11% (inactive). Also, in experiment [2], the inhibition of aggregation was 10.4% (inactive). The nuclei count in experiment [2] is 94.8%; in experiment [3], 99.5%. Further, the fluorescence slope in experiment [4] was -0.519 (inactive). Moreover, the NADPH fluorescence slope in experiment [5] is -3.6e-05 (inactive). Further, the slope in experiment [6] is 0.00614 (inactive).

For `O=C(CCc1nc2ccccc2s1)OCC(=O)N1CCN(C(=O)c2ccco2)CC1`, the cell count in experiment [1] was 641. Further, the inhibition in experiment [1] was -7.6% (inactive); in experiment [3] it was -126% (inactive); in experiment [7], 14.9% (inactive); in experiment [8], 24.8% (inactive). The inhibition of aggregation in experiment [2] was -0.7% (inactive). Also, the nuclei count in experiment [2] is 100%; in experiment [3], 128%. Moreover, the fluorescence slope in experiment [4] is -0.584 (inactive). In experiment [5], the NADPH fluorescence slope was -2.7e-05 (inactive). The slope in experiment [6] was 0.00548 (inactive).

As to `CC1(C)CC(=O)C2=C(C1)NC(=O)CC2c1ccc(N(CCC#N)CCC#N)cc1` (centres undefined), the cell count in experiment [1] was determined as 432. Moreover, the inhibition in experiment [1] is 5.9% (inactive); in experiment [3], 21.1% (inactive); in experiment [7] it was 1.16% (inactive); in experiment [8] it was 17.9% (inactive). The inhibition of aggregation in experiment [2] was -2.1% (inactive). Moreover, the nuclei count in experiment [2] was determined as 109%; in experiment [3] it was 116%. Moreover, the fluorescence slope in experiment [4] was -0.376 (inactive). Further, in experiment [5], the NADPH fluorescence slope is 6.8e-05 (inactive). Also, in experiment [6], the slope was 0.00771 (inactive).

Consider `COc1cccc(-n2nc(C(=O)Nc3ccc4c(c3)OCO4)c3ccccc3c2=O)c1`, for which the cell count in experiment [1] was 741. Further, the inhibition in experiment [1] was 1.6% (inactive); in experiment [3], -27% (inactive); in experiment [7], 3.08% (inactive); in experiment [8], -20.2% (inactive). Besides, the inhibition of aggregation in experiment [2] was -5.9% (inactive). For the same compound, the figures for the nuclei count in experiment [2] and in experiment [3] were 98.3% and 118%, respectively. Besides, the fluorescence slope in experiment [4] is -0.601 (inactive). Besides, the NADPH fluorescence slope in experiment [5] is -3.9e-05 (inactive). In experiment [6], the slope is 0.0101 (inactive).

For the compound `O=S1(=O)CC(N2CCCCC2)C(N2CCCCC2)C1` (centres undefined), the cell count in experiment [1] came to 394. Besides, the inhibition was 3.6% (inactive) in experiment [1], -31.5% (inactive) in experiment [3], 15.3% (inactive) in experiment [7] and 32.7% (inactive) in experiment [8]. The inhibition of aggregation in experiment [2] is 0.2% (inactive). Also, the values for the nuclei count in experiment [2] and in experiment [3] were 110% and 107%, respectively. For the same compound, the fluorescence slope in experiment [4] is -0.587 (inactive). In addition, the NADPH fluorescence slope in experiment [5] is -1.5e-05 (inactive). Besides, in experiment [6], the slope was 0.00686 (inactive).

As to `CCOC(=O)C(C(C)=O)c1nc(C)nc2c1nnn2Cc1ccccc1Cl` (centres undefined), the cell count in experiment [1] turned out to be 479. Moreover, the inhibition was 8.5% (inactive) in experiment [1], -10.3% (inactive) in experiment [3], -11.2% (inactive) in experiment [7] and -19.4% (inactive) in experiment [8]. For the same compound, the inhibition of aggregation in experiment [2] is -6% (inactive). The nuclei count came to 96.1% in experiment [2] and 106% in experiment [3]. In addition, the fluorescence slope in experiment [4] is -0.356 (inactive). Further, in experiment [5], the NADPH fluorescence slope was -5.3e-05 (inactive). In addition, in experiment [6], the slope was 0.00379 (inactive).

On to `c1ccc(CNc2c3c(nc4ncnn24)CCCC3)nc1`, for which the cell count in experiment [1] was 912. Moreover, the inhibition in experiment [1] was 2.1% (inactive); in experiment [3], -39.1% (inactive); in experiment [7], 15.7% (inactive); in experiment [8], 13.9% (inactive). Further, in experiment [2], the inhibition of aggregation was -30.3% (inactive). The nuclei count in experiment [2] was 102%; in experiment [3] it was 111%. In addition, the fluorescence slope in experiment [4] was -0.542 (inactive). Besides, the NADPH fluorescence slope in experiment [5] was -9.4e-06 (inactive). For the same compound, the slope in experiment [6] was 0.00501 (inactive).
